GLS inh: blocks human kidney-isoform glutaminase activity. O94925. GLS enzymatic activity, qHTS titration. Potency, µM (titrated, usually from 45.5 µM), for inactives: at the top dose activity change, negative = inhibition, usual class: inhibitors. 0.21% of 410,000 active. AID 624170; note: % is set by controls: 0 for no effect and ±100 for the full control effect
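Two-point fluorescence kinetic (t0, 30 min RT) for hKGA; glutamate detected via glutamate oxidase–HRP–Amplex Red. Substrate: 1 mM L-glutamine solution; buffer 45 mM KH2PO4, pH 8.2.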
USP2a block: blocks human ubiquitin-specific protease USP2a; O75604; USP2 core, Ub-CHOP2 coupled fluorogenic reporter, 485/531; Potency, µM (titrated, usually from 38.3 µM), for the others: at the highest dose activity change, negative = inhibition, most hits filed as inhibitors; 0.01% of 330,000 active; AID 463254;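 note: plate controls were DMSO wells for no effect and full inhibition by NEM control for full effect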
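Deubiquitinase activity read as fluorescence (485/531 nm) after Ub-CHOP2 cleavage activates the enterokinase reporter on its substrate; USP2 core 10nM, Ub-CHOP2 and substrate 25nM each, 30min compound preincubation then 60min RT; data normalized to NEM, curves fitted.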
p53 reactivation: mutant p53 re-activation in reporter cells. 0.063% of 320,000 active. Potency, µM (titrated, usually from 92.2 µM), for the others: top-dose activity change, positive = activation, most hits filed as activators. AID 504706. H1299 p53-A138V BP100-luciferase reporter, luminescence, 24 h; note: % of control where 0% means no effect; nearly all actives have a fitted effect of over 45% in size
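p53-null H1299 cells stably carrying temperature-sensitive p53-A138V and a BP100-luciferase reporter were pinned with compounds (4-point, 1:5 series) and held 24 hrs at 37 deg C. Luminescence was read 10 min after detection reagent.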
Tb PFK inh-1: T. brucei PFK enzyme inhibition; O15648; T. brucei PFK, ADP-Glo luminescence; Potency, µM (highest dose often 57.5 µM), inactives show at the highest dose activity, negative = inhibition, hits mostly inhibitors; 0.17% of 330,000 active;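 note: 0% = uninhibited 1x PFK enzyme wells and -100% = no-enzyme wells; nearly all actives have a fitted effect of over 60% in size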
Target sequence (O15648 whole entry, looked up): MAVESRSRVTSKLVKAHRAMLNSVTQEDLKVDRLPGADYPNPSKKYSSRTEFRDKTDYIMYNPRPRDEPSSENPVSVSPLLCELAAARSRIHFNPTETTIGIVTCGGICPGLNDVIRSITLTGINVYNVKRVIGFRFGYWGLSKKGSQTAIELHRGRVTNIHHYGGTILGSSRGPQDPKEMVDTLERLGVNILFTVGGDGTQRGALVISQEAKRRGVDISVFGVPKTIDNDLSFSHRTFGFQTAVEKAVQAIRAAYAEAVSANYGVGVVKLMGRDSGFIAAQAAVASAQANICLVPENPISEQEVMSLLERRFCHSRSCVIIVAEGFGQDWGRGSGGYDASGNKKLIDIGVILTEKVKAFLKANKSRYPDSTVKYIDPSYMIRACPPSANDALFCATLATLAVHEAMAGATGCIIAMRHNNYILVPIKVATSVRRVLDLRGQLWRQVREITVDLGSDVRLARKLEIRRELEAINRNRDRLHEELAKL
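Activity is normalized to no-enzyme wells (full inhibition) and 1.25 nM enzyme wells (no inhibition). Reaction: 0.5 mM F6P, 0.1 mM ATP, 45 min RT, ADP-Glo luminescence; concentration-response curves fitted and classed by quality.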
TbPFK ATP: orthogonal confirmation of T. brucei phosphofructokinase inhibitors; shares compounds with Tb PFK inh-1; Tb PFK enzyme, ATP depletion, Kinase-Glo Plus luminescence; Potency, µM (top dose mostly 57.5 µM), inactives show top-dose inhibition; 47% of 1,100 active; AID 504636; calls by dose curve; note: nearly all actives have a fitted effect of over 60% in size
Tb PFK inh-2: T. brucei PFK enzyme inhibition, hit validation; shares compounds with Tb PFK inh-1; 41% of 1,100 active; Potency, µM (series often up to 57.5 µM), inactives show at the top dose activity change, negative = inhibition, actives largely listed as inhibitors; purified T. brucei PFK, ADP-Glo luminescence, 45 min; AID 504637;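 note: plate controls were full PFK enzyme control for no effect and no enzyme control for full effect; nearly all actives have a fitted effect of over 60% in size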
An asterisk follows results filed as active; u = inconclusive; x = no result shown; [ ] = dose if it differs, or a comment. Sampled rows, rich in hits. Any-hit rate of the full collection: about 0.39%. Unless noted, calls come from the whole dose curve; as a rule, active = well fitted curve in the direction sought with a large enough effect; inconclusive = small, poorly fitted or top-dose-only effect, or another doubt; inactive = no such curve, though single readings can be large; an effect the other way counts as inactive or inconclusive. Potency is the fitted concentration of half-maximal effect.

SMILES	GLS inh	USP2a block	p53 reactivation	Tb PFK inh-1	TbPFK ATP	Tb PFK inh-2
NS(=O)(=O)c1ccc(N/N=C/c2ccc(O)c(O)c2O)c([N+](=O)[O-])c1	69.1%	-20.8%	-5.3%	u	u	u
O=C1c2ccccc2-c2cc3ccccc3cc21	-8.3%	x	x	x	x	x
CCN(CC)C(=O)c1ccc2c(c1)C1C=CCC1C(C(=O)O)N2 (stereo not given)	7.08µM*	6.5%	-2.9%	u	x	x
CCCCn1nnnc1C(CC)N1CCC2(CC1)C(=O)NCN2c1ccccc1 (stereo not given)	8.9%	x	x	x	x	x
O=C(COc1ccccc1[N+](=O)[O-])Nc1cccc(S(=O)(=O)NC2=NCCCCC2)c1	6.8%	-0.8%	-4.7%	u	u	u
Cc1ccc(S(=O)(=O)CNC(=S)c2cccc(Cl)c2)cc1	13.5%	2.1%	0.2%	u	u	30.1µM*
O=C(NC1CCCC1)c1ccc(CSc2nc3ccncc3n2Cc2ccc(F)cc2)cc1	-8.4%	2.3%	5.4%	u	u	26.9µM*
O=C(Nc1ccc2c(c1)OCCO2)c1cccn(Cc2ccccc2)c1=O	6.0%	x	x	x	x	x
O=C(CN1CC(c2ccccc2)CC1=O)NCc1ccc(F)cc1 (stereo not given)	-0.3%	2.3%	6.0%	-12.9%	x	x
C=CCSC1=N/C(=C\C=C\c2ccco2)C(=O)S1	-1.6%	u	3.9%	16.9µM*	u	u
Cc1ccc(NC(=O)c2ncn(CC(=O)NCc3ccc4c(c3)OCO4)n2)cc1C	5.4%	0.9%	u	-4.0%	x	x
O=[N+]([O-])OC1CO[C@H]2C(O[N+](=O)[O-])COC12 (stereo not given in full)	3.4%	x	x	x	x	x
CCCC1=Nc2cc(C(=O)NC3CCC(C)CC3)ccc2Sc2ccccc21 (stereo not given)	1.0%	x	x	x	x	x
O=C(NCCc1ccccc1)c1ccc2nc(-c3ccco3)c(-c3ccco3)nc2c1	-10.6%	u	-2.3%	u	u	u
COc1ccc(S(=O)(=O)NNC(=O)c2cc3cc4ccccc4nc3s2)cc1	12.2%	-3.5%	4.1%	u	-35.1%	u
C[C@](O)(CS(=O)(=O)c1ccc(F)cc1)C(=O)Nc1ccc(C#N)c(C(F)(F)F)c1	9.2%	x	x	x	x	x
C=C(C)C(=O)Nc1cccc(C2=NOC3(C2)C[C@H](C(N)=O)N(C(=O)c2ccccc2C(=O)c2ccccc2)C3)c1 (stereo not given in full)	14.1µM*	6.9%	-6.7%	10.7µM*	0.675µM*	0.849µM*
COc1ccc(-c2nc(CN3C(=O)CN=C(c4ccccc4)c4ccccc43)c(C)o2)cc1	7.3%	x	x	x	x	x
Cc1cc(/C=C2\C(=O)NC(=O)N(c3ccccc3F)C2=O)c(C)n1-c1cc(C(=O)O)cc(C(=O)O)c1	5.01µM*	-1.0%	-1.1%	-24.3%	x	x
O=C(Nc1cccc(Cl)c1)OCC#CCN1CCCC1	3.5%	x	x	x	x	x
Cc1cc(C)nc(NS(=O)(=O)c2ccc(NC(=O)c3cc(=O)c4ccccc4o3)cc2)n1	4.8%	4.9%	-10.1%	u	-27.2%	u
C/C(=N\NC(=O)C(C)Nc1cccc(Cl)c1)c1ccc([N+](=O)[O-])cc1 (stereo not given)	1.9%	2.6%	-8.7%	u	u	u
CC(=O)c1ccc(NC(=S)Nc2ccc(Br)c(Cl)c2)cc1	10.5%	3.7%	-2.0%	12µM*	30.1µM*	u
COc1ccccc1N1CCN(C2CCN(C(=O)c3cccs3)CC2)CC1	30.1%	0.9%	3.6%	-1.0%	x	x
CNC(C)CC1CCCCC1 (stereo not given)	-0.8%	x	x	x	x	x
CC([C@H](O)c1ccccc1)N(C)C (stereo not given in full)	13.4%	x	x	x	x	x
CCC/C=C/C=C/C(=O)OC1/C(=C/C(=O)OC)CC2CC(C(C)O)OC(=O)CC(O)CC3CC(OC(C)=O)C(C)(C)C(O)(CC4C/C(=C/C(=O)OC)CC(/C=C\C(C)(C)C1(O)O2)O4)O3 (stereo not given)	-11.9%	x	x	x	x	x
O=C(NCC1=C(c2ccc3ccccc3c2)C[C@@H]2CC[C@H]1N2Cc1ccco1)c1ccc([N+](=O)[O-])cc1	3.0%	x	x	x	x	x
